Results taken from PubChem BioAssay (NCI).
Compounds without any hit were thinned out: in the full panel of roughly 83,000, 20% have a hit.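 Each cell line was grown in a 96-well plate and treated with one concentration of compound for 48 hours. Values below 10 were considered active.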 Values without a mark were called inactive. Activity calls are given as the source filed them.

The compounds below were run on IGROV1 ovarian (assay: NCI-60 one-dose screen, 48 h (100 = growth as untreated, 0 = no growth, -100 = all killed)). Conditions: 10 µM unless noted.
Method: Growth inhibition of the IGROV1 human tumor cell line is measured as a screen for anti-cancer activity. Cells are grown in 96 well plates and exposed to the test compound for 48 hours. Compounds are tested at a single concentration, which is 10^-5 M for most compounds. The reported endpoint is percent growth (GI% or GIPRCNT), where numbers from 0 - 100% represent growth inhibition, and numbers from -100% - 0 represent cell death. For example, a value of 40 represents 60% growth inhibition. A value of 0 means no net growth occurred over the course of the experiment. A value of -40 indicates 40% of cells at the beginning of the experiment died by the end of the experiment. A value of -100 means all cells are dead at the end of the experiment.
NCI-60 Human Tumor Cell Lines Screen was performed using the standard one-dose NCI protocol, which is described in more detail at https://dtp.cancer.gov/discovery_development/nci-60/default.htm.
Compounds with GIPRCNT values below 10 were considered active. Activity score was based on GIPRCNT using the following formula: […]
Score is 0 for GIPRCNT values of 100 or above, 50 for GIPRCNT values of 0, and 100 for GIPRCNT values of -100.

Compared with `Cc1cc(Nc2nc(N3CCN(C)CC3)nc3ccccc23)n[nH]1`, `Cc1cc(Nc2nc(N3CCNCC3)nc3ccccc23)n[nH]1` is higher in growth: 35.6% for the first, 85.1% for the second.

First: CN1C2CCC1/C(=C\c1ccc(Cl)cc1)C1=C2[C@@H](c2ccc(Cl)cc2)C(C#N)=C(N)O1 (stereo not given in full)
Second: Clc1ccc(-c2nnc(COc3ccccc3Cl)o2)cc1
The growth of the first is lower: 79.1% for the first, 83.6% for the second.

Going from `CN1CCCCC1CCN1c2ccccc2Sc2ccc(Br)cc21` (stereo not given) to `COc1ccc(CCN2CCCn3c2nc2ccccc2c3=O)cc1`, the growth rises from 35.9% to 40.3%.

Compared with `COc1ccc(-c2nn(-c3ccccc3)cc2/C=C/C(=O)OCc2cn(-c3ccc(F)c(Cl)c3)nn2)cc1`, `COc1ccc(-c2nn(-c3ccccc3)cc2/C=C2\SC(=O)NC2=O)cc1` is higher in growth: 86.2% for the first, 103% for the second.

First: COc1cc2c(=O)n(CC3CCCCC3)c3c4cc[nH]c4ncc3c2cc1OC
Second: COc1ccc(C(=O)c2sc3nc(-c4ccccc4OC)ccc3c2N)cc1OC
The growth of the first is lower: 23.6% for the first, 57.5% for the second.

Compared with `CCCNc1nc(SC)nc(-c2cccc(N)c2)c1C#N`, `Nc1cc2nc3ccccc3sc-2cc1=O` is lower in growth: 92.2% for the first, 54.7% for the second.

Going from `CCCCCCCCCCCCCCCC(=O)OCC1OC(n2cnc3c(=S)nc(N)[nH]c32)C(OC(=O)CCCCCCCCCCCCCCC)C1OC(=O)CCCCCCCCCCCCCCC` (stereo not given) to `COC1/C=C\OC2(C)Oc3c(C)c(O)c4c(O)c(c(CN(C)CCO)c(O)c4c3C2=O)NC(=O)/C(C)=C\C=C/C(C)C(O)C(C)C(O)C(C)C(OC(C)=O)C1C` (stereo not given), the growth rises from 77.1% to 95.9%.

First: OC(c1cccc(C(F)(F)F)c1)c1cnccc1NC1CCCCCC1 (stereo not given)
Second: C[C@@]1(N2C(=O)OC[C@@H]2c2ccccc2)C(=O)N([C@H](CC(=O)N2CCC(N3CCCCC3)CC2)C(=O)NCc2cccc(C(F)(F)F)c2)[C@@H]1/C=C/c1ccccc1
The growth of the first is lower: 44.2% for the first, 72.1% for the second.

Going from `Nc1nc2ccc(-c3nc4ccc5[nH]ncc5c4c4c3CCC4)cc2s1` to `CN1CCN(c2ccc3nc(-c4ccc5nc(-c6ccc(OCCC(C)(C)C)cc6)[nH]c5c4)[nH]c3c2)CC1`, the growth rises from 21.4% to 77.7%.

Compared with `Cc1ccc(S(=O)(=O)N(CCc2ccc(Cl)cc2)S(=O)(=O)c2ccc(C)cc2)cc1`, `O=C1Nc2ccccc2/C1=C/C(=N/c1nnc(-c2ccc(Cl)cc2)s1)c1ccccc1` is lower in growth: 89.1% for the first, 21% for the second.

Going from `COc1ccc(/C=C/C(=O)c2ccc(NC(=O)c3cc4cc5ccccc5nc4s3)cc2)cc1OC` to `COc1ccc(/C(=C/c2ccc3ccccc3c2)c2nn[nH]n2)cc1OC`, the growth falls from 81.8% to 48.7%.

Going from `C[C@@H]1CCC2=C(CCC[C@]2(C)C(=O)O)[C@@]1(C)CCc1ccoc1` to `CC(C)C1=C[C@@]23CC[C@@H]4[C@](C)(CCC[C@@]4(C)C(=O)OCC#CCN4CCCC4)[C@H]2C[C@@H]1[C@H]1C(=O)OC(=O)[C@H]13`, the growth falls from 99.8% to 81.9%.

Going from `CSc1ncnc2c1ncn2C1CCCO1` (stereo not given) to `CNC(=O)c1cc(Oc2ccc3nc(NC(=O)Nc4ccc(CN5CCOCC5)c(C(F)(F)F)c4)sc3c2)ccn1`, the growth falls from 120% to 40%.

Compared with `Fc1ccc(Cc2ccc(F)cc2)cc1`, `COc1ccc(-c2cc(NC(=O)Nc3ccc(O)cc3)no2)cc1` is lower in growth: 102% for the first, 68.2% for the second.

Compared with `CC(=O)CC(C)(C)c1ccc(Cl)cc1`, `Cc1ccc2c(c1)n([O-])c1cc(Cl)ccc1[n+]2=O` is higher in growth: 96% for the first, 101% for the second.

Going from `COc1ccc(-c2cnoc2-c2cc(OC)c3c(c2)OCCO3)cc1` to `COc1ccc2[nH]c(=O)c(/C=C/C(=O)c3ccc(Nc4nccc(-c5ccc6ccccc6c5)n4)cc3)cc2c1`, the growth rises from 29.2% to 98.9%.

Going from `Cc1csc2ccc(Cl)cc12` to `CS(=O)(=O)c1c(Nc2ccccc2)n[nH]c1N`, the growth rises from 104% to 112%.

In the case of `C[C@@H]1CC[C@@H]2[C@@H]1[C@H](OC(=O)/C=C/c1ccccc1)[C@]1(c3ccccc3)C[C@@H](OC(=O)CO)[C@@]2(C)O1`, the growth is reported as 93.6%.

In the case of `O=C(/C=C/c1cc2ccccc2[nH]c1=O)/C=C/c1cc2ccccc2[nH]c1=O`, the growth is reported as -23.6% (active).
With `CCN(CC)Cc1cc(Nc2c3ccc(Cl)cc3nc3c(C)cccc23)ccc1O` the growth was -49.3% (active).
For `COc1ccc(CN2C(=O)/C(=C\c3cc(OC)c(OC)c(OC)c3)c3cc(OC)ccc32)cc1`, the growth was -9.32% (active).
`CC/C=C\C[C@H](O)C/C=C1/C(=O)C=C[C@@H]1C/C=C\CCCC(=O)NC` was tested, and the growth was 7.71% (active).
With `CN1CCN(Cc2ccc(NC(=O)c3cncc(C#Cc4cnc(N)c5cccnc45)c3)cc2C(F)(F)F)CC1` the growth was 7.64% (active).
